In all, about 25,000 sequences were measured (“ln(normalized median fluorescence intensity)”: median about 6.7, highest 2% from about 10 on). Only a selection was taken, and the highest values are over-represented in it overall.

The subject of this assay is PfHDP1 homeodomain (GST-tagged). In words: gcPBM binding intensity (ln(normalized median fluorescence intensity)); higher = stronger DNA binding. In a few lines: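 Plasmodium falciparum DNA-binding domains carrying a GST tag were expressed in E. coli and applied for 1 h, at about 25 μg on average, to an Agilent 4 × 180k array. The array held primer-extended double-stranded 36-bp intergenic genomic probes together with negative controls, and binding took place in 1× PBS with 1% milk, 0.2 mg/ml BSA, 0.5% salmon testes DNA and 0.03% Triton X-100. An Alexa488 anti-GST antibody detected bound protein, and the array was scanned at 488 nm. Binding intensity is taken as the highest Masliner-normalised natural-log median intensity across replicate spots of either probe orientation.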
With “AAAAAAAAAAAACACACACACACATACACATACATA [CACACA_site2858]”, the “gcPBM binding intensity (ln)” value is 6.83. For “TAAAACTTATACAAATGTACAAATATATATATATAT [XGTACX_site4661]” the value was 9.19; for “CAAAACAAAGTTGCCGCACACAGATACGCACCCAAG [CACACA_site3455]”, 7.09; for “ATCTTTCATCTACCAAGTACAAATTACTTTTTTTTT [XGTACX_site7001]”, 6.79. With “ATTAAATGCACATATACACACACCCAATTTTAAGTT [CACACA_site3049]”, the “gcPBM binding intensity (ln)” value is 11.3.

As to “AAAAGGAGAAATATTGCACACGTGCAAAATGGTATG [CACACA_site4300]”, the “gcPBM binding intensity (ln)” value turned out to be 11. Under “GCAAGGTCCACACTGGTGCATTAAAAATAAAATATA [GTGCAC_site9956]” stands 10.4; under “AAAATTAGGTATATATGTACATATATAAATATATAT [XGTACX_site3555]”, 6.8. Under “GTGTATTTGGTGCGCACACACATGCAAAAAGAAATA [CACACA_site4768]” stands 9.15; under “TTCTTTTTATTTATATTTTCCCCTCTCTATAGCTAT [XGTACX_negctrl_site102]”, 7.06; under “TGTAGTCTGGAGAAAAGTACATAGTATCTGATAACC [XGTACX_site2018]”, 6.4.

Turning to “AAAATATAATATAATGCACACATAAAACAAAAAAAA [CACACA_site8989]”, the “gcPBM binding intensity (ln)” value worked out at 9.76. For the sequence “CAAATAGCTAGCTGTGCACACAAACATATTTTCCAA [CACACA_site879]”, the “gcPBM binding intensity (ln)” value is 11. For “ATATATTATATAATATGTACATAATAAAATTTAAAT [XGTACX_site1900]” the value was 6.79; for “AAAATTATAAATCTTGCACACAAAAAAAATAATAAA [CACACA_site8771]”, 8.27; for “AAAATATAAATTCATGTGCACATATATATTTTGTTA [GTGCAC_site9782]”, 10.7. For “GCATATGTTTATTGCACACACCAAAAAGAAAACATA [CACACA_site4384]” the value was 10.5. Under “TTTATTTATTATTAAAGTACTAAAATATATTATTAT [XGTACX_site4887]” stands 6.24; under “TATATATATATAATTGCACACATCAAGTTTGATGTT [CACACA_site1288]”, 9.99. Regarding “ATAATATTTAGGTGTGCACACAAACATACATATATA [CACACA_site9120]”, the “gcPBM binding intensity (ln)” value came to 10.9.

Take “CATACATACCTATATACACACATATAAAATAATATA [CACACA_site7290]”: the “gcPBM binding intensity (ln)” value came out at 6.97. In the case of “ATACTGTATAGTCGCACACAAAAATATAAAATATTT [CACACA_site6004]”, the “gcPBM binding intensity (ln)” value came out at 6.65. For “CCCATGCATTTTTGCACACACATATATATATAAATA [CACACA_site1430]” the value was 10.8; for “TGTTTGCTTATGTGTTAAATATATATATATATATAT [TGCATGCA_negctrl_site218]”, 9.25. Under “TATATAGATATGATAGTGCATTTTTAGAAAACATAA [GTGCAC_site9962]” stands 7.95. Under “ATTTGCTCACAAGAAGCACACAAAAAAAGAAAAAAA [CACACA_site9338]” stands 7.34; under “TTGTGGATTTTGTGCGCACACACATGCAAAAAGAAA [CACACA_site1147]”, 9.58; under “TATAAATAAAAATATACACACTGTATTATTGTAATA [CACACA_site7721]”, 6.24. For the sequence “TTTATTTTTGAAGTTGCACACACAAAAATAAAAAGT [CACACA_site8030]”, the “gcPBM binding intensity (ln)” value stood at 8.92. For “ATATAATTAAAATGCTCACACACATAAAAAAAAATT [CACACA_site2148]” the value was 8.58; for “AATATTTATTTTTTTGCACACATATTTTACATTTTA [CACACA_site3182]”, 10.3; for “ATTGTATGCACGTCTGCACACTTTTTTTTTTTTTTT [CACACA_site2082]”, 11.

On to “TATATTCATAATATTACACACGTTCATTTATTTTAA [CACACA_site2031]”, for which the “gcPBM binding intensity (ln)” value amounted to 6.67. Under “ATATATATATATATATGTACATATTTATATTGTAAA [XGTACX_site8878]” stands 9.35; under “AGTGATTATTAATAATGTACATATCTATAAATATAT [XGTACX_site4734]”, 6.43.

In the case of “ATTTTTGTAATTATTTGTACACATTTATTTATGTGT [XGTACX_site1864]”, the “gcPBM binding intensity (ln)” value came to 6.76. Under “AAAATATAGGTATGCACACACATATACTTCTGTGCA [CACACA_site1409]” stands 10. As to “AGTAGGCATATTGGTTGTACAAAAAAATTATGCACC [XGTACX_site8925]”, the “gcPBM binding intensity (ln)” value amounted to 10.6. “AGATATATAAATATTACACACTATATATCTATTTAT [CACACA_site6466]”: the “gcPBM binding intensity (ln)” value worked out at 6.64. Under “TTTTTTTTTTTTTTTTGTACTCATATCTACTATCAT [XGTACX_site274]” stands 6.44; under “GATGATTCAATTTATGCACACTAAAAATTAATTATA [CACACA_site4308]”, 10.1. With “GTAGACTGAAACCACACACACATATATATATATATT [CACACA_site605]”, the “gcPBM binding intensity (ln)” value came out at 6.93.

Regarding “AAATTATGAACATATTGTACATATATATATATATAT [XGTACX_site8269]”, the “gcPBM binding intensity (ln)” value turned out to be 9.41.

Take “TTTATGAAATGTTGCACACAAAAAACAACATGTTTT [CACACA_site1440]”: the “gcPBM binding intensity (ln)” value came to 9.63. Under “TATTTATAGATATATACACACATATACATATTGTTT [CACACA_site7611]” stands 6.63; under “TATTTCTTTTGGTTGGTGCATAAAATAATACAATAT [GTGCAC_site9916]”, 10.5. Consider “TTTTATCACATTATTGCACACACATAAAGAAAAAAA [CACACA_site8922]”, for which the “gcPBM binding intensity (ln)” value is 9.63.

“ATTGCTTTTCTTTTTGCACACTTATGCATATATATA [CACACA_site2584]”: the “gcPBM binding intensity (ln)” value came to 10.4. Under “TAAATAATAATAAATGTGCACAGGTATTAACAAAAA [GTGCAC_site9988]” stands 10.6; under “ATACCATATAATTATGTGAGAAAATATAATATTCAT [CACACA_negctrl_site310]”, 6.55; under “ATAATATATTTTTGAACACACAATATAGATTTATAT [CACACA_site7857]”, 6.35. For “ATAAATACATATGTGTGTACACATTATATATATATA [XGTACX_site1486]” the value was 9.17; for “TAGTAAAAACCAAAATGTACATGTGCCATTTTTTTA [XGTACX_site2630]”, 6.15. Under “GAAAATAAAATAAATGCATGTAAATTTAATGTAATG [TGCATGCA_site996]” stands 6.88. For “TTCAAAAAAGGAAAGTTGCACTTGATACGCTTATTA [GTGCAC_site9411]”, the “gcPBM binding intensity (ln)” value turned out to be 7.38. Under “TATATATATATATATACATGCATATTTTTTATTTTT [TGCATGCA_site464]” stands 9.46; under “TTTTTTTTTATGTGCACACAAAAGATGCTTATATTT [CACACA_site2348]”, 11.2; under “ATCAAACAAAAAATAAAAAAATGCGACATGTGTACA [TGCATGCA_negctrl_site164]”, 7.34. Under “TTTGTTATTTTTTATTGTACTTTTTTTCTTTCATAA [XGTACX_site4302]” stands 7.03; under TCTTAAAATATATAGGTGCAAAAAAAAAAAAAAAAA, 8.62. For “ATGCATCATTTATTTGCACACCTATTATATACTTTT [CACACA_site2097]” the value was 10.1; for “CATCCACATATATGTACACACATATATATATATATA [CACACA_site2964]”, 9.46; for CATGAATATTTTAATGTGCACATTTATCATTATATG, 10.6. On to “AAAAAAAAAAAAAAAAGTACAAAAATATATATGCAT [XGTACX_site8392]”, for which the “gcPBM binding intensity (ln)” value amounted to 6.48. For “CAAAATATTTTTATAACACACATATATAGAATGTGC [CACACA_site1145]” the value was 6.34. For “TATGTATATATATTAACACACAAAAAAAAAAAAAAA [CACACA_site1812]” the value was 6.2; for “TACATATAATATATTGCACACGTCAGAATAATATAG [CACACA_site1744]”, 10.3; for “TATGTTTTTACATATTGTACATATTCTTGTAATACG [XGTACX_site1179]”, 6.29.

Turning to “GTATATTAATAAACATGTACACAATTTATTTATATT [XGTACX_site1012]”, the “gcPBM binding intensity (ln)” value was 6.6. Under “TGAATGCTTTTATGCACACGTACAAAAATATTATAT [CACACA_site2668]” stands 10.4; under “TTTTTCATAAGAAGCACACAAAAAATGATAGAGAAT [CACACA_site1417]”, 7.39. Take “AATATATTGCACCATTGGACCTGAATAATTCTTCCA [CACACA_negctrl_site1071]”: the “gcPBM binding intensity (ln)” value amounted to 11.4. Under “ATTATATATAAGAAGAGTACTGAATATGTGCAATAT [XGTACX_site4471]” stands 11.2. With “TGTATGTTTGGGTGCACACATAAATATTATATATAG [CACACA_site3397]”, the “gcPBM binding intensity (ln)” value was found to be 10.2. For the sequence “CAAAATATTTTTATAACACACATATATATAATGTGC [CACACA_site4767]”, the “gcPBM binding intensity (ln)” value was determined as 6.52.

For “TTTTATATAAATATCACACACACACGCATGTTTTAA [CACACA_site6187]”, the “gcPBM binding intensity (ln)” value amounted to 6.71. Under “TCTTCATAAAAATAAAGTACATTATATATATAAATA [XGTACX_site3775]” stands 6.37; under “GAAAAAAGGAAATAAAGAAAAAAAAAAATGAAATAT [XGTACX_negctrl_site318]”, 6.22.

For “TAATTATTACACGGTATTATATATAATATGTTAAAA [GTGCAC_negctrl_site134]”, the “gcPBM binding intensity (ln)” value worked out at 6.6. Under “TATACATATGAAAATACACACATACATACAGATATA [CACACA_site5002]” stands 6.64; under “TTTATTTATATTTATACACACAAACATAATACTACT [CACACA_site7039]”, 6.82; under “AGTATATACACGTGCGTGCACAGATATTCTTTTTTT [GTGCAC_site9398]”, 9.58. For “AAGACAAATTTTACATGTACAAATATATTACATATA [XGTACX_site7060]” the value was 6.83; for “GAAATTAAATGACATACACACTATATTATAGATTTT [CACACA_site7468]”, 6.23. For “TACAAAATAAAAATAATTCTTTCAAAAAATAATAAA [XGTACX_negctrl_site368]” the value was 5.86; for “AAATATTATAATAATTGTACTATATATACAGTTATT [XGTACX_site1963]”, 6.39; for “TAAATTATAAATTGCACACATATTTTTATATTTATA [CACACA_site2976]”, 10.2. On to “ATATAAATACGGTGTGCACACACATAATATATATAT [CACACA_site2271]”, for which the “gcPBM binding intensity (ln)” value is 11.1. For the sequence “ATATATTATATTATATGTACTTAAAAAAGTGCAAAG [XGTACX_site318]”, the “gcPBM binding intensity (ln)” value came to 9.16.

In the case of “TATTTTTAACAGTGCACACATAACTTAATTATATGT [CACACA_site2194]”, the “gcPBM binding intensity (ln)” value was determined as 9.55. “ATGTGCACATGTAGAAGTACTTTTTCTTAAAATACT [XGTACX_site8341]”: the “gcPBM binding intensity (ln)” value is 10.9. For “ACATTAAGACACATTGCACACGTGCACCCATAGAAA [CACACA_site8029]” the value was 10.5.
